Activity calls are given as the source filed them. The calls were made as follows: active = hit-call score of the fitted dose curve at least 0.9, where 1 is the maximum; inactive = score below 0.9.

A short description of the assay: ATG_NF_kB_CIS: Attagene CIS-FACTORIAL HepG2 Assay for human Nuclear Factor Kappa B (NF-kB) (AID 2282991). The settings on record: HepG2 Attagene cis-factorial NF-kB reporter mRNA; actives raise or lower the signal. As to the method:
ATG_CIS is a cell-based, multiplexed-readout assay that uses HepG2, a human liver cell line, with measurements taken at 24 hours after chemical dosing in a 24-well plate.ATG_NF_kB_CIS is one of 52 assay component(s) measured or calculated from the ATG_CIS assay. It is designed to make measurements of mRNA induction, a form of inducible reporter, as detected with fluorescence intensity signals by Reverse transcription polymerase chain reaction (RT-PCR) and Capillary electrophoresis technology.Data from the assay component ATG_NF_kB_CIS was analyzed into 1 assay endpoint. This assay endpoint, ATG_NF_kB_CIS, was analyzed with bidirectional fitting relative to DMSO as the negative control and baseline of activity. Using a type of inducible reporter, measures of mRNA for gain or loss-of-signal activity can be used to understand the reporter gene at the transcription factor-level as they relate to the gene NFKB1. Furthermore, this assay endpoint can be referred to as a primary readout, because this assay has produced multiple assay endpoints where this one serves a reporter gene function. To generalize the intended target to other relatable targets, this assay endpoint is annotated to the dna binding intended target family, where the subfamily is NF-kappa B.
Human liver HepG2 cells are transiently transfected with multiple reporter transcription units (MRTUs) in 6-well plates using FuGene 6 reagent (Roche; 3 ml FuGene/1 mg DNA). The MRTU constructs are regulated by a cis-regulating element (promoter). […] A major difference between the CIS and TRANS system is that in CIS activities of endogenous TFs are measured, whereas the TRANS assay evaluates changes in activities of exogenous, chimeric NR-Gal4 proteins. […] At the end of 24 hour incubation, total RNA was isolated using TriZol reagent (Invitrogen). The isolated RNA is then reverse-transcribed using oligo(dT) primer and Mo-MLV reverse transcriptase (Invitrogen) with DNAse I (Ambion) treatment for 30 min. The one-tenth of the produced cDNA was amplified by PCR using Taq DNA polymerase (Invitrogen) and two reporter sequence-specific primers. The PCR products were fluorescently labeled by primer extension with 6-arboxyfluorescein (6-FAM) 5'-labeled reporter sequence-specific primer (2 min at 95 C, 20 s at 68 C and 10 min at 72 C) and these products were digested with 5U of HpaI (New England Biolabs) for 2h at 37 C. The fragments were purified using Qiaquick PCR columns (Qiagen), analyzed on an ABI 3130xL genetic analyzer (Applied Biosystems) with peak positions identified by using a set of X-rhodamine (ROX)-labeled MapMarker1000 molecular weight standards (BioVentures). The raw capillary electrophoresis data was processed using Attagraph software (Attagene).
Turning to `CCc1cccc(CC)c1`, the call was inactive.

Consider `Cc1cc(C)c(C=O)c(C)c1`, for which the call was inactive.

With `CC(C)c1ccc2ncccc2c1`, the outcome was inactive.

For `Cc1cc(C)n(CO)n1`, the outcome was inactive.

In the case of `CCc1cccc(C)c1N`, the molecule was classed as inactive.

For the molecule `CCCC(CC)c1ccccc1` (stereo not given), the call was inactive.

For the molecule `CCCCC1C(=O)N(c2ccccc2)N(c2ccccc2)C1=O`, the outcome was inactive.

On to `C[N+](C)(C)CCCNS(=O)(=O)C(F)(F)C(F)(F)C(F)(F)C(F)(F)C(F)(F)C(F)(F)C(F)(F)C(F)(F)F`, for which the molecule was classed as inactive.

As to `OCCCc1ccccc1`, the molecule was called inactive.

Regarding `C=CC(=O)OCCCCCCCCCC`, the outcome was inactive.

As for `CC1C(C)(C)C2=C(C(=O)CCC2)C1(C)C` (stereo not given), the molecule was classed as inactive.

On to `CC1CC(=O)CC(C)(C)C1` (stereo not given), for which the molecule was called inactive.

In the case of `Nc1ncnc2nc[nH]c12`, the outcome was inactive.

In the case of `NNS(=O)(=O)c1ccc(Oc2ccc(S(=O)(=O)NN)cc2)cc1`, the molecule was called inactive.

In the case of `CCC1COC(=O)O1` (stereo not given), the result was inactive.

For the molecule `CC1CCC(C(C)(C)S)C(=O)C1` (stereo not given), the result was inactive.

As for `CC(=O)CC(=O)Nc1ccccc1C`, the outcome was inactive.

As to `O=C(O)c1ccc2c(c1)C(=O)OC2=O`, the molecule was called inactive.

For the molecule `O=C(Nc1ccccc1)c1cc(Cl)ccc1O`, the call was inactive.

On to `CC1=CP(=O)(c2ccccc2)CC1` (stereo not given), for which the outcome was inactive.

For `CCOC(=O)c1ccc(C)cc1`, the molecule was classed as inactive.

For `NC(=O)Nc1ccccc1`, the molecule was classed as inactive.

Turning to `Cc1cccc(C(C)(C)C)c1O`, the molecule was classed as inactive.

Consider `CCCCCC(=O)OCC`, for which the molecule was classed as inactive.

For the molecule `Nc1ccc(C(=O)O)cc1`, the outcome was inactive.

In the case of `CCNc1nc(NC(C)(C)C)nc(OC)n1`, the result was inactive.

As to `c1ccc(Nc2cccc3ccccc23)cc1`, the call was inactive.

Take `CCCCCCCCCC(C)=O`: the molecule was called inactive.

As for `C[Si]1(C)O[Si](C)(C)O[Si](C)(C)O[Si](C)(C)O[Si](C)(C)O1`, the call was inactive.

For `Clc1cccnc1`, the molecule was classed as inactive.

With `C=Cc1ccc(OC(C)=O)cc1`, the call was inactive.

As to `Cc1ccc(C)c(OCCCC(C)(C)C(=O)O)c1`, the molecule was classed as inactive.

As for `CCCCCCCCCCCCCC(=O)OC(C)C`, the call was inactive.

In the case of `N#Cc1ccc(C2CCCc3cncn32)cc1` (stereo not given), the molecule was called inactive.

For `Cc1ccc2c(c1)CCCN2`, the outcome was inactive.

As for `CCCCC(CC)COC(=O)/C=C/c1ccc(OC)cc1` (stereo not given), the molecule was called inactive.

With `C=C(C)C(=O)OCC(O)COc1ccc(C(C)(C)c2ccc(OCC(O)COC(=O)C(=C)C)cc2)cc1` (stereo not given), the call was inactive.

Regarding `C=CCCCCCCCCC=O`, the outcome was inactive.

With `CC(=O)c1ccc(S(=O)(=O)NC(=O)NC2CCCCC2)cc1`, the molecule was classed as inactive.

For `CCC[Si](OC)(OC)OC`, the outcome was inactive.
